Source: PubChem BioAssay AID1117270 (Broad Institute, 2014)
Potency and affinity values are given separately.

Assay: SELE mRNA upregulation in endothelial cells – cell-based, HUVEC, RT-qPCR, dry powder, orthogonal assay for E-selectin inducer project, confirmation (AID 1117270)
Settings: 7 h; at 38 µM unless noted;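 active means compounds with a valid dose curve toward the stimulated control whose half-maximal dose is at most twice the top dose; inconclusive means curve fit judged invalid or of poor quality; inactive means the rest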

Max activity, inactive:
O=C(c1c(F)cccc1F)N(Cc1ccccc1)Cc1ccccc1 -17.4% [at 0.16 µM]
CCc1ccc(-n2c(=S)sc3c(=O)n(-c4ccccc4C)c(SCC(=O)O)nc32)cc1 9.28% [at 10 µM]
COc1ccc(Nc2ccccc2N)cc1 12.2%
CCc1cccc2c1NC1(CCCC1)CC2C (centres undefined) 7.51% [at 5 µM]
Cc1cc2cc(CNC(=O)Nc3cccc(Cl)c3)ccc2n1C 7.76% [at 1.2 µM]
Cc1cc2ccccc2n1CCNC(=O)COc1ccc2ccccc2c1 9.31% [at 10 µM]
OCc1ccc(-c2nn(Cc3ccccc3)c3ccccc23)o1 6.5% [at 2.6 µM]
O=C(O)C1CCN(c2nc(-c3ccccc3)c3cc(Br)ccc3n2)CC1 -4.71% [at 0.038 µM]
CNc1ccccc1C(C)(C)c1cc(-c2cccc(OC)c2)no1 -5.8% [at 0.0001 µM]
Cc1ccc(S(=O)(=O)NCc2ccc3c(c2)cc(C)n3C)cc1 4.64%
Cc1cc2cc(CNC(=O)Nc3ccc(Cl)c(Cl)c3)ccc2n1C -8.31%
Cc1ccc(CSc2nc3[nH]ncc3c(=O)[nH]2)cc1 8.8% [at 0.0001 µM]
COc1cc(CC2C(=O)Nc3ccccc32)cc(C)c1O (centres undefined) 8.57% [at 0.038 µM]
Cc1cc(C)c(S(=O)(=O)NCCn2c(C)cc3ccccc32)c(C)c1 -91.1%
